# Measured values published in PubChem BioAssay AID588397 (National Center for Advancing Translational Sciences (NCATS), 2011).
# The campaign covered roughly 1,300 compounds. About 1,000 (77%) were called active. Another 7% or so got no clear call; they are omitted. The set was probably picked from earlier hits. The list shows a part of the results. A number with no mark means an inactive call. The call rests on the fitted dose curve; in most records, active means well fitted inhibition curve with a large enough effect; inconclusive means small, poorly fitted or top-dose-only effect; inactive means no such curve, though single readings can be large or run the other way.
# Assay: qHTS of small molecules that selectively kill Giardia lamblia: Hit Validation.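 Further: viability measured as ATP content by luminescence so killing lowers signal; nearly all actives have a fitted effect of over 65% in size.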
# Conditions: Giardia lamblia trophozoite viability, dose-response; series mostly up to 38.3 µM; activity change, negative = killing: at the top concentration
# In short: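 Compounds were tested on trophozoites seeded at 100 cells/well and held 48 hrs at 37 deg C anaerobically. An ATP-based luminescent kit measured the remaining live cells.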
# On the % scale 0 is the no-effect control and ±100 the full control effect; potency means the concentration at half of the fitted maximal effect.
Compound,Potency,"activity change, negative = killing"
COC(=O)C1=C(C)N(C)C(=O)NC1c1ccc([N+](=O)[O-])o1 (configuration not stated),460 nM (active),–
O=C(CC12CC3CC(CC(C3)C1)C2)N/N=C/c1ccc([N+](=O)[O-])o1,918 nM (active),–
O=C(Nc1ncc([N+](=O)[O-])s1)C1COc2ccccc2O1 (configuration not stated),290 nM (active),–
Cc1cccc(-n2ncc3c(N4CCCC4)ncnc32)c1,5160 nM (active),–
N/C(=N\O)c1ccc([N+](=O)[O-])s1,2900 nM (active),–
O=C(Nc1ccc(N2CCN(Cc3ccccc3F)CC2)cc1)c1ccc([N+](=O)[O-])o1,1160 nM (active),–
COc1cccc(NC2c3ccccc3C(=O)N2Cc2ccco2)c1 (configuration not stated),–,-6.92%
Cc1ccc(N2CC(C(=O)Nc3ncc([N+](=O)[O-])s3)CC2=O)cc1 (configuration not stated),365 nM (active),–
O=C(N/N=C/c1ccc([N+](=O)[O-])s1)c1ccccc1,1630 nM (active),–
CC(NC(=O)c1ccc([N+](=O)[O-])o1)C12CC3CC(CC(C3)C1)C2 (configuration not stated),918 nM (active),–
Cc1[nH]n(S(=O)(=O)Cc2ccccc2)c(=O)c1N=Nc1ccccc1Cl,2310 nM (active),–
COc1cc(Nc2ccc(C)cc2)c([N+](=O)[O-])nc1[N+](=O)[O-],1450 nM (active),–
Cc1ccc(OCC(=O)N/N=C/c2ccc([N+](=O)[O-])o2)cc1,729 nM (active),–
O=C(Nc1cc(S(=O)(=O)N2CCOCC2)ccc1N1CCOCC1)c1ccc([N+](=O)[O-])s1,4100 nM (active),–
O=C(N/N=C\c1ccc([N+](=O)[O-])s1)C1COc2ccccc2O1 (configuration not stated),4100 nM (active),–
Cc1ccc(CSc2nc3ccncc3[nH]2)cc1,259 nM (active),–
O=C(O)C1CCN(c2ccc([N+](=O)[O-])cc2[N+](=O)[O-])CC1,1160 nM (active),–
O=C(NCc1ccco1)NC(=O)c1csc([N+](=O)[O-])c1,1630 nM (active),–
Cc1nnc(N/N=C/c2cccs2)[nH]c1=O,–,0.18%
Cc1cc2nc(-c3ccc[nH]c3=O)[nH]c2cc1C,729 nM (active),–
Cc1c(NC2(C#N)CCCC2)c(=O)n(-c2ccccc2)n1C,–,-13.8%
O=C(Nc1ncc([N+](=O)[O-])s1)C1CC(=O)N(c2ccc(F)cc2)C1 (configuration not stated),1030 nM (active),–
Cc1ccc(S(=O)(=O)N2[C@@H](c3ccccc3)C(C(=O)O)=CC[C@H]2c2cccc(Cl)c2)cc1,103 nM (active),–

Compound,Potency,"activity change, negative = killing"
COc1ccc(-c2ccc([C@H]3[C@@H]4C=CCC[C@@]4(C)C(=O)N3Cc3ccccc3)c(F)c2)cc1OC,–,-4.14%
O=C(N/N=C\c1ccc([N+](=O)[O-])o1)C1COc2ccccc2O1 (configuration not stated),818 nM (active),–
O=C(COC(=O)c1ccc(Br)o1)Nc1ncc([N+](=O)[O-])s1,2310 nM (active),–
COc1ccccc1NS(=O)(=O)c1cccc(C(=O)N/N=C/c2ccc([N+](=O)[O-])o2)c1,4100 nM (active),–
Cc1cccc(-n2nc([N+](=O)[O-])c(=NCc3cccnc3)n2O)c1,4100 nM (active),–
COc1cccc(CSc2nc3ccncc3[nH]2)c1,1630 nM (active),–
O=C1CC(SC(=Nc2ccccc2)Nc2ccccc2)C(=O)N1c1cccc2ccccc12 (configuration not stated),–,8.54%
O=[N+]([O-])c1cccc(COc2ccccc2CN2CCCC2)c1,–,-3.87%
COc1ccc(-c2coc3cc(O)ccc3c2=O)cc1,1160 nM (active),–
Cc1ccc(/C=C/C(=O)NCC2COc3ccccc3O2)o1 (configuration not stated),–,-42.4%
CCOC(=O)CN1C(=O)S/C(=C/c2cccc([N+](=O)[O-])c2O)C1=O,2310 nM (active),–
COc1ccc(-n2nc([N+](=O)[O-])c(=NC3CCN(Cc4ccccc4)CC3)n2O)cc1,729 nM (active),–
O=C(NC1CCCCC1)c1ccc([N+](=O)[O-])o1,1630 nM (active),–
O=C(CN1CCN(c2ccccc2)CC1)Nc1scc2c1c(=O)oc1ccccc12,–,-5.04%
COc1cc(/C=C/c2ccc3cccc(OC)c3n2)c(O)c([N+](=O)[O-])c1,1630 nM (active),–
CC(C)(C)c1cc(C(=O)N/N=C/c2ccncc2)n[nH]1,–,16.6%
COc1ccc2c3n([n+]([O-])c2c1)CCN=C3c1ccc(C)cc1,365 nM (active),–
O=C1C(c2ccncc2)=C(O)c2ccccc21,9180 nM (active),–
CC(=O)N1CCN(c2ccc(S(C)(=O)=O)cc2[N+](=O)[O-])CC1,1030 nM (active),–
COC1C(OC(=O)/C=C/C=C/C=C/C=C/C(=O)O)CCC2(CO2)C1C1(C)OC1CC=C(C)C (stereo not drawn) (tested in a mixture with another compound),1.5 nM (active),–
Cc1cc(C(=O)COc2cccnc2[N+](=O)[O-])c(C)n1-c1ccccc1,365 nM (active),–
O=c1c(-c2ccc(F)cc2)coc2cc(O)ccc12,918 nM (active),–
CC(C)(C)C1C/C(=C/c2ccccn2)C(=O)/C(=C/c2ccccn2)C1 (configuration not stated),6500 nM (active),–

Compound,Potency,"activity change, negative = killing"
COCCNC(=O)/C(C#N)=C/c1ccc(O)c([N+](=O)[O-])c1,4600 nM (active),–
Cc1ccc2nccnc2c1,1300 nM (active),–
O=C(Nc1ccccc1C(=O)O)c1ccc(NC(=O)C2CC2)cc1,4100 nM (active),–
COc1cc(NC(=O)c2ccc([N+](=O)[O-])o2)ccc1NC(=O)c1ccco1,579 nM (active),–
COc1ccc(CNC(=O)CN2C(=O)COc3ccc(S(=O)(=O)N4CCCCC4)cc32)cc1,–,-19.2%
CC12CN3CC(C)(CN(C1)C3c1ccc([N+](=O)[O-])o1)C2 (configuration not stated),1300 nM (active),–
Cc1cccc(NC(=O)CN2C(=O)S/C(=C\c3ccc(O)c([N+](=O)[O-])c3)C2=O)c1,1300 nM (active),–
CCOC(=O)N/N=C\c1ccc([N+](=O)[O-])o1,1300 nM (active),–
N#C/C(=C/c1ccc(O)c([N+](=O)[O-])c1)C(=O)Nc1ccccc1,3260 nM (active),–
Cc1cc(C(=O)N/N=C/c2ccc([N+](=O)[O-])s2)c2ccccc2n1,2900 nM (active),–
CC(C)CNC(=S)NC(=O)c1csc([N+](=O)[O-])c1,1300 nM (active),–
COc1ccc(C(=O)C(C)OC(=O)CNC(=O)C2CCCCC2)cc1 (configuration not stated),4600 nM (active),–
O=C(CNc1cccc([N+](=O)[O-])c1)N/N=C/c1ccc([N+](=O)[O-])o1,516 nM (active),–
O=[N+]([O-])c1nn(-c2ccccc2)n(O)c1=NC1CCN(Cc2ccccc2)CC1,365 nM (active),–
C[C@@H]1CN([C@@H](C)CO)C(=O)c2cccc(NS(=O)(=O)c3cccs3)c2O[C@H]1CN(C)Cc1ccc(C(F)(F)F)cc1,3650 nM (active),–
O=c1c2ccccc2nc(/C=C/c2ccc([N+](=O)[O-])o2)n1CCCO,579 nM (active),–
COc1ccc(S(=O)(=O)Nc2c(O)c3ccccc3oc2=O)cc1,–,-9.08%
O=c1sc(N2CCN(c3ccc(F)cc3)CC2)nc2ccsc12,–,-23.9%
O=C(Cc1ccc([N+](=O)[O-])cc1)N/N=C/c1ccc([N+](=O)[O-])o1,1160 nM (active),–
CCn1c(=O)n(CC)c2cc(N)ccc21,–,16.7%
Cc1nc2cc(-c3ccc(Cl)cc3)nn2c(NCCN(C)C)c1C,918 nM (active),–
CCCn1c(C)cc(C(=O)COc2ccc(C)nc2[N+](=O)[O-])c1C,1030 nM (active),–
Clc1ccccc1CSc1nc2ccncc2[nH]1,3650 nM (active),–

Compound,Potency,"activity change, negative = killing"
COc1ccc2c(c1)C1OCCC1C(c1ccco1)N2 (configuration not stated),2310 nM (active),–
C=CCn1c(C)cc(C(=O)COC(=O)c2n[nH]c(=O)c3ccccc23)c1C,4600 nM (active),–
O=C(CCC(=O)Nc1ccc(Cl)cc1Cl)N/N=C/c1ccc([N+](=O)[O-])o1,818 nM (active),–
CN(CCc1ccccc1)C(=O)c1cccc(NC(=O)Cc2cccc(NC(=O)C3CCN(C(=O)C4CCCC4)CC3)c2)c1,–,-1.44%
COCCn1c(C)cc(C(=O)COc2cccnc2[N+](=O)[O-])c1C,1300 nM (active),–
Cc1ccc(S(=O)(=O)N2[C@@H](c3ccc(F)cc3)C(C(=O)O)=CC[C@H]2c2ccc(Cl)cc2)cc1,–,-46%
COc1cccc(-c2cc3nc4c(c(NCC(C)(C)CN(C)C)n3n2)CCCC4)c1,579 nM (active),–
O=C(NCC(c1ccc(F)cc1)N1CCOCC1)c1ccc([N+](=O)[O-])o1 (configuration not stated),1300 nM (active),–
O=C(N/N=C\c1ccc([N+](=O)[O-])s1)c1cncc(Br)c1,2900 nM (active),–
O=C(Nc1ccc(NC(=O)c2ccc([N+](=O)[O-])o2)cc1Cl)c1ccco1,1030 nM (active),–
Cc1ccccc1NCC(=O)N/N=C\c1ccc([N+](=O)[O-])s1,3260 nM (active),–
C#CCCOC(=O)Nc1ccccc1,–,-5.13%
CN(C)C(=O)C[n+]1ccc(C(N)=O)cc1,–,-26.8%
O=[N+]([O-])c1cccn2cc(-c3ccc(Br)cc3)nc12,729 nM (active),–
Cc1ccc(-n2c(C)cc(C(=O)COc3cccnc3[N+](=O)[O-])c2C)cc1,516 nM (active),–
Cc1ccc(CN=c2c([N+](=O)[O-])nn(-c3ccc(Cl)cc3)n2O)cc1,7290 nM (active),–
CC(C)c1ccc(N=c2c([N+](=O)[O-])nn(-c3ccc4c(c3)OCCO4)n2O)cc1,2050 nM (active),–
Cc1ccc(-n2nnnc2CNC(=O)c2ccc([N+](=O)[O-])o2)cc1C,918 nM (active),–
O=C(CNc1ccc2ccccc2c1)N/N=C/c1ccc([N+](=O)[O-])o1,1030 nM (active),–
Cc1ccnc(NC(=S)NC(=O)c2cccs2)c1,6500 nM (active),–
O=C(Cc1ccc(Cl)cc1)Nc1ncc([N+](=O)[O-])s1,818 nM (active),–
COc1ccc2c3n([n+]([O-])c2c1)CCN=C3c1ccc(Cl)cc1,579 nM (active),–
O=[N+]([O-])c1cccc(/C=C/c2nc[nH]c2[N+](=O)[O-])c1,2050 nM (active),–
